Test results as given in PubChem BioAssay (EPA / NIEHS).
Inconclusive results are not listed. Activity calls are given as the source filed them. Rule for the calls: active = hit-call score of the fitted dose curve at least 0.9, where 1 is the maximum; inconclusive = response in the unintended direction; inactive = score below 0.9.

Each molecule was assayed on organic anion transporter (SLCO1B1), SLCO1B1 (gene 10599) (assay: CLD_SLCO1B1_24hr: CellzDirect (CLD) Gene Expression Assay for organic anion transporter (SLCO1B1) at 24 hours (AID 2283690)).
Procedure: CLD_24hr is a cell-based, multiplexed-readout assay that uses hepatocyte, a human liver primary cell, with measurements taken at 24 hours after chemical dosing in a 96-well plate.CLD_SLCO1B1_24hr is one of 16 assay component(s) measured or calculated from the CLD_24hr assay. It is designed to make measurements of mRNA induction, a form of inducible reporter, as detected with chemiluminescence signals by Quantitative Nuclease Protection Assay (qNPA) technology.Data from the assay component CLD_SLCO1B1_24hr was analyzed at the endpoint, CLD_SLCO1B1_24hr, in the positive analysis fitting direction relative to DMSO as the negative control and baseline of activity. Using a type of inducible reporter, gain-of-signal activity can be used to understand changes in the reporter gene as they relate to the gene SLCO1B1. Furthermore, this assay endpoint can be referred to as a primary readout. To generalize the intended target to other relatable targets, this assay endpoint is annotated to the transporter intended target family, where subfamily is organic anion transporter.
Human hepatocyte cultures were treated daily for two consecutive days with fresh dosing solutions containing appropriate concentrations of the 320 ToxCast chemicals (chemical identities were blinded to CellzDirect and other ToxCast collaborators), vehicle control (0.2% DMSO), and positive control inducers as summarized in Table 1. Due to the large number of treatment groups and chemicals examined, the ToxCast chemicals were divided into two groups (spanning two independent cultures of hepatocytes from separate donor preparations (Hu778: ToxCast plates 1 and 2; Hu776: ToxCast plates 3 and 4). Each preparation of human hepatocyte cultures was treated with respective vehicle control, medium only control, set of six positive controls/reference chemicals for the five hepatic receptor pathways, and a subset of eight of the ToxCast chemicals (indoxacarb, pyrithiobac-sodium, norflurazon, cyhalofop-butyl, methomyl, thiram, acetochlor, and propiconazole). These replicate data, coupled with internal replicates designed within the blinded ToxCast chemical library, provided additional data to evaluate interindividual differences between hepatocyte preparations and their potential impact on chemical profiles.Cell morphology and integrity were evaluated using phase-contrast microscopy as an indicator of hepatocyte cell health (Tyson & Green, 1987). Cultures for each treatment group (i.e., media, vehicle [0.2% DMSO], positive control inducers [multiple concentrations], and the ToxCast chemicals [multiple concentrations]) were observed and cell morphology was assessed relative to vehicle control cultures at each harvest time point (0, 6, 24, or 48 h). […] Images were evaluated at the conclusion of the study to assess changes in cell integrity and account for the effects of chemical exposure on uncharacteristic changes in concentration-dependent gene expression profiles. The results from these determinations of apparent cytotoxicity were annotated (yes/no) alongside the corresponding qNPA data for reference.At the conclusion of each treatment period, hepatocyte cultures (96-well) were washed with 1 volume of HBSS, lysed by addition of 25 ul ArrayPlate lysis buffer (HTG, Tucson, AZ), and 70 ul/well of Denaturation Oil, denatured by incubation at 95C for 10 min, and frozen at approximately -70C until analysis by nuclease protection assay (qNPA) (Roberts et al., 2007). For qNPA analysis, cell lysates were thawed at 50C for approximately 30 min, qNPA probes were added, and samples were incubated at 95C for 10 min to begin the detection process by denaturing the target RNA, dissociating the duplexes and secondary structure hybridization. At the conclusion of the hybridization period, S1 nuclease reagent was added to each sample to digest all nonprotected nucleotides at 50C for 60-90 min. […]

**Q.** `O=c1n(Cl)c(=O)n(Cl)c(=O)n1Cl` was tested. Which outcome did it give?
**A.** inactive

**Q.** `Cc1ccc(N=CN(C)C=Nc2ccc(C)cc2C)c(C)c1` was tested. Which outcome did it give?
**A.** inactive

**Q.** `Clc1cccc(C(Cl)(Cl)Cl)n1` was tested. Which outcome did it give?
**A.** inactive

**Q.** For `COCC(=O)N(c1c(C)cccc1C)C(C)C(=O)OC` (stereo not given), which outcome is on record?
**A.** inactive

**Q.** Which outcome does the source give for `CCCN(CC)CC1COC2(CCC(C(C)(C)C)CC2)O1` (stereo not given) here?
**A.** inactive

**Q.** `CC(C)N1C(=O)N(c2ccccc2)CSC1=NC(C)(C)C` was tested. Which outcome did it give?
**A.** inactive

**Q.** Which outcome does the source give for `Nc1c(Cl)c(F)nc(OCC(=O)O)c1Cl` here?
**A.** inactive

**Q.** How did the outcome turn out when `CC1(C)CON(Cc2ccccc2Cl)C1=O` was run?
**A.** inactive

**Q.** `CCCC(=NOCC)C1=C(O)CC(CC(C)SCC)CC1=O` (stereo not given) was tested. Which outcome did it give?
**A.** inactive

**Q.** Which outcome does the source give for `CNC(=O)N(C)c1nnc(C(C)(C)C)s1` here?
**A.** inactive

**Q.** Which outcome does the source give for `Cc1c(COC(=O)[C@@H]2[C@H](/C=C(\Cl)C(F)(F)F)C2(C)C)cccc1-c1ccccc1` here?
**A.** inactive

**Q.** How did the outcome turn out when `COCC(C)N(C(=O)CCl)c1c(C)csc1C` (stereo not given) was run?
**A.** inactive

**Q.** How did the outcome turn out when `CC(C)=CC1C(C(=O)OCc2coc(Cc3ccccc3)c2)C1(C)C` (stereo not given) was run?
**A.** inactive

**Q.** How did the outcome turn out when `CO/N=C(/C1=NOCCO1)c1ccccc1Oc1ncnc(Oc2ccccc2Cl)c1F` was run?
**A.** inactive

**Q.** Which outcome does the source give for `CCOP(=O)(OCC)Oc1nc(Cl)c(Cl)cc1Cl` here?
**A.** inactive

**Q.** With `CS(=O)(=O)c1cc(C(F)(F)F)ccc1C(=O)c1cnoc1C1CC1` as the molecule, how does the outcome read?
**A.** inactive

**Q.** Which outcome does the source give for `O=C(O)c1c(Cl)ccc2cc(Cl)cnc12` here?
**A.** inactive

**Q.** How did the outcome turn out when `COP(=S)(OC)Oc1ccc([N+](=O)[O-])c(C)c1` was run?
**A.** inactive

**Q.** For `Cc1cnc(C2=NC(C)(C(C)C)C(=O)N2)c(C(=O)O)c1` (stereo not given), which outcome is on record?
**A.** inactive

**Q.** For `CCNC(=O)NC(=O)C(C#N)=NOC`, which outcome is on record?
**A.** inactive

**Q.** For `Clc1nc(Cl)nc(Nc2ccccc2Cl)n1`, which outcome is on record?
**A.** inactive

**Q.** Which outcome does the source give for `CCCCC(C#N)(Cn1cncn1)c1ccc(Cl)cc1` (stereo not given) here?
**A.** inactive

**Q.** `COP(=O)(OC)O/C(C)=C/C(=O)N(C)C` was tested. Which outcome did it give?
**A.** inactive

**Q.** Which outcome does the source give for `CN=C=S` here?
**A.** inactive

**Q.** For `CSC(=O)c1c(C(F)F)nc(C(F)(F)F)c(C(=O)SC)c1CC(C)C`, which outcome is on record?
**A.** inactive

**Q.** For `OC(c1ccc(Cl)cc1)(c1ccc(Cl)cc1)C(Cl)(Cl)Cl`, which outcome is on record?
**A.** inactive

**Q.** Which outcome does the source give for `O=C1C2CC=CCC2C(=O)N1SC(Cl)(Cl)Cl` (stereo not given) here?
**A.** inactive

**Q.** How did the outcome turn out when `COC(=O)NS(=O)(=O)c1ccc(N)cc1` was run?
**A.** inactive

**Q.** With `N#Cc1c(Cl)cccc1Cl` as the molecule, how does the outcome read?
**A.** inactive

**Q.** `CC(C)Oc1cccc(NC(=O)c2ccccc2C(F)(F)F)c1` was tested. Which outcome did it give?
**A.** inactive
